Measured values from article PMC7862700, “An all-to-all approach to the identification of sequence-specific readers for epigenetic DNA modifications on cytosine”.

Assays:
Test in all cases: DAPPL (digital affinity profiling via proximity ligation, sequencing); 10 mM Tris-HCl pH 7.5, 50 mM NaCl, 1 mM DTT, 4% glycerol, room temperature, 30 min; GST-TFs on glutathione beads, 16-mer random dsDNA library, 0.1% formaldehyde crosslink after washing; high values mean tight binding
FLI1 = target: T1, FLI1 (Homo sapiens, UniProt Q01543 1-452); details: protein: recombinant; tags: N-terminal GST; dsDNA, one strand shown
T1 sequence: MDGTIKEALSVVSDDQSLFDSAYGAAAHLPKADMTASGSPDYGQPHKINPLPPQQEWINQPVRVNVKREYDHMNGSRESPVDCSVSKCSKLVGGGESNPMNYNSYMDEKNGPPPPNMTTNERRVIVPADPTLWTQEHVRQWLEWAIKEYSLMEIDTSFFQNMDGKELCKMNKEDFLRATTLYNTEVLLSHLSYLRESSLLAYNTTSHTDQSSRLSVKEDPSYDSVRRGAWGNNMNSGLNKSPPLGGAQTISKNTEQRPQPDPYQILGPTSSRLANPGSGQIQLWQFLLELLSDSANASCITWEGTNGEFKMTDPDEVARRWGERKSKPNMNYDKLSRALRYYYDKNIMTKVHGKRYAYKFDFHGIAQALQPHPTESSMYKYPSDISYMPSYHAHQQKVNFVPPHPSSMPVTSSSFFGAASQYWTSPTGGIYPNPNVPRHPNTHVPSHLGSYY
Method in brief: (§1)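 Pools of DNA-barcoded human transcription factors, expressed in yeast as GST fusions on glutathione beads and combined with a tag-only sample, were incubated with 200 nmole of a 16-mer random double-stranded DNA library. Incubation took 30 min at room temperature in Tris/NaCl/DTT/glycerol buffer and was followed by washing, 0.1% formaldehyde crosslinking, proximity ligation (BsaI/T4 ligase, 1 h, 37 °C), PCR amplification and sequencing on an Illumina NextSeq500. Binding signal is the ratio of a hexamer's read frequency for a factor to its frequency for the tag-only sample.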

ELK1 = target: T2, ELK1 (Homo sapiens, UniProt P19419 1-428); details: protein: recombinant; tags: N-terminal GST; dsDNA, one strand shown
T2 sequence: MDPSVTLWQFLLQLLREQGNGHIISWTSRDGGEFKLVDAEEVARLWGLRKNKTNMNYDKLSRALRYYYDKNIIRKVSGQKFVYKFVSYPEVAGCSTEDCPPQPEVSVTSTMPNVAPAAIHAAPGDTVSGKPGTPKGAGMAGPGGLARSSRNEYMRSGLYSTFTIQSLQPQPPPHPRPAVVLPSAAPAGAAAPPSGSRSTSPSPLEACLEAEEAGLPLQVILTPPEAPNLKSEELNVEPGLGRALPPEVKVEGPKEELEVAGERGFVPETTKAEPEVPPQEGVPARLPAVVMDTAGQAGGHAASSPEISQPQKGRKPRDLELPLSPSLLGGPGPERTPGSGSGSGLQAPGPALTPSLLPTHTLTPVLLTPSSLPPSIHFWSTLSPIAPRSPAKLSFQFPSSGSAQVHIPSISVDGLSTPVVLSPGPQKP
Method in brief: as §1

GABPA = target: T3, GABPA (Homo sapiens, UniProt Q06546 1-454); details: protein: recombinant; tags: N-terminal GST; dsDNA, one strand shown
T3 sequence: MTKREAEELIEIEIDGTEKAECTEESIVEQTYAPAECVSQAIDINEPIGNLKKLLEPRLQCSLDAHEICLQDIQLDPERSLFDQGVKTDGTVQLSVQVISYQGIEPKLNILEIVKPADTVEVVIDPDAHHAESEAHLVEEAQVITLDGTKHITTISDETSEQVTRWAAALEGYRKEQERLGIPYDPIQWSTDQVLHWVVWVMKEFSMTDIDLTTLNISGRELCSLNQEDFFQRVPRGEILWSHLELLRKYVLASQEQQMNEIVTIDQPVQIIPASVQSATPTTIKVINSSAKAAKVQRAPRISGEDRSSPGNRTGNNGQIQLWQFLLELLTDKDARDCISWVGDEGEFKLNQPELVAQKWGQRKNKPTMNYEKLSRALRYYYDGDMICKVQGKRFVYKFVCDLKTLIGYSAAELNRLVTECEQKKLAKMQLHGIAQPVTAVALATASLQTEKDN
Method in brief: as §1

ERG = target: T4, ERG (Homo sapiens, UniProt P11308 1-479); details: protein: recombinant; tags: N-terminal GST; dsDNA, one strand shown
T4 sequence: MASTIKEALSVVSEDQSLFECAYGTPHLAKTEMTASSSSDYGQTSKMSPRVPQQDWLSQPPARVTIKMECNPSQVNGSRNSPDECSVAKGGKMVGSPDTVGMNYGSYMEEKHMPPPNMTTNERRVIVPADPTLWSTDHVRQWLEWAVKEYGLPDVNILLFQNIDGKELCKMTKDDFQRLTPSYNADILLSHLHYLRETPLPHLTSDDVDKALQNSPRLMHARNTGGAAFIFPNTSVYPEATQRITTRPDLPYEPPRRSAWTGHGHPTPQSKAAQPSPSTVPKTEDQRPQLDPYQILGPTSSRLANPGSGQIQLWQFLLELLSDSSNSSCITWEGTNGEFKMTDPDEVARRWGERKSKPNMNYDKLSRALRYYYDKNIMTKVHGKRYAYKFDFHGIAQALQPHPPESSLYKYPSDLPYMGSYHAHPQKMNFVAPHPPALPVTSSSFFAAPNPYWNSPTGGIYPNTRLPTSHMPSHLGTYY
Method in brief: as §1

ELF1 = ELF1 (Homo sapiens, UniProt P32519 1-619); details: protein: recombinant; tags: N-terminal GST; dsDNA, one strand shown
Method in brief: as §1

EHF = target: T5, EHF (Homo sapiens, UniProt Q9NZC4 1-300); details: protein: recombinant; tags: N-terminal GST; dsDNA, one strand shown
T5 sequence: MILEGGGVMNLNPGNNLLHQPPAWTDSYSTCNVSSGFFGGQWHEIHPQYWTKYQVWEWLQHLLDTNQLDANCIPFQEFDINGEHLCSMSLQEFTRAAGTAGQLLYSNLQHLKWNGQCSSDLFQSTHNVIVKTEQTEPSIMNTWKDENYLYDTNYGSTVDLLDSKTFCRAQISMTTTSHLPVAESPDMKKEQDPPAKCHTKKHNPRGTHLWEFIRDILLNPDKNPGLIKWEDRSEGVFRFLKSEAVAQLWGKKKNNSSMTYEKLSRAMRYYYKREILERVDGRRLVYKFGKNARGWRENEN
Method in brief: as §1

SPI1 = SPI1 (Homo sapiens, UniProt P17947 1-270); details: protein: recombinant; tags: N-terminal GST; dsDNA, one strand shown
Method in brief: as §1

SPIB = SPIB (Homo sapiens, UniProt Q01892 1-262); details: protein: recombinant; tags: N-terminal GST; dsDNA, one strand shown
Method in brief: as §1

ELK3 = target: T6, ELK3 (Homo sapiens, UniProt P41970 1-407); details: protein: recombinant; tags: N-terminal GST; dsDNA, one strand shown
T6 sequence: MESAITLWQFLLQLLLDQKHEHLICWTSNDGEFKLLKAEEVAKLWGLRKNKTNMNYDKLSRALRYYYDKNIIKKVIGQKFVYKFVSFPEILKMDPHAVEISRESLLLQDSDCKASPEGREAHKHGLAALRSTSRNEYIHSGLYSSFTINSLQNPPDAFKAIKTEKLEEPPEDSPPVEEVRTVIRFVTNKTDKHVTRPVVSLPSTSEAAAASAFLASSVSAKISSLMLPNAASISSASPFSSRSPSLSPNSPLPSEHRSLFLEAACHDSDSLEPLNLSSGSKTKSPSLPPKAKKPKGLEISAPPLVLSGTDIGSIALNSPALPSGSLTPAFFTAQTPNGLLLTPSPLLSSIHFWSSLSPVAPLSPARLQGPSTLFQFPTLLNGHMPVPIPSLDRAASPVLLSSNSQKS
Method in brief: as §1

FEV = target: T7, FEV (Homo sapiens, UniProt Q99581 1-238); details: protein: recombinant; tags: N-terminal GST; dsDNA, one strand shown
T7 sequence: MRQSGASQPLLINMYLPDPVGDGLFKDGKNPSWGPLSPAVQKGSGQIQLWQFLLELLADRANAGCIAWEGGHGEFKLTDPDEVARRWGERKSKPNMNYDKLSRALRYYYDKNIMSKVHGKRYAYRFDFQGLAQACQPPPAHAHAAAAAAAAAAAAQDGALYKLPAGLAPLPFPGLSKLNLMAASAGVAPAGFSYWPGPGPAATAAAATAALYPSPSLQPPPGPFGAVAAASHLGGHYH
Method in brief: as §1

ETV5 = ETV5 (Homo sapiens, UniProt P41161 1-510); details: protein: recombinant; tags: N-terminal GST; dsDNA, one strand shown
Method in brief: as §1

HSF1 = HSF1 (Homo sapiens, UniProt Q00613 1-529); details: protein: recombinant; tags: N-terminal GST; chain copies: 3; dsDNA, one strand shown
Method in brief: as §1

SPIC = target: T8, SPIC (Homo sapiens, UniProt Q8N5J4 1-248); details: protein: recombinant; tags: N-terminal GST; dsDNA, one strand shown
T8 sequence: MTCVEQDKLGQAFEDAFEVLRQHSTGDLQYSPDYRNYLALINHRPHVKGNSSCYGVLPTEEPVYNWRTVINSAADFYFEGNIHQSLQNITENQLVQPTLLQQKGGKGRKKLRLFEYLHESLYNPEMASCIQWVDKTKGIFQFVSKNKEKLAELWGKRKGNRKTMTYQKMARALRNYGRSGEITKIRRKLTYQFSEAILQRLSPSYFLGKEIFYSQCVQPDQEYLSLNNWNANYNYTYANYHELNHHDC
Method in brief: as §1

ELF4 = ELF4 (Homo sapiens, UniProt Q99607 1-663); details: protein: recombinant; tags: N-terminal GST; dsDNA, one strand shown
Method in brief: as §1

ELK4 = target: T9, ELK4 (Homo sapiens, UniProt P28324-2 1-405); details: protein: recombinant; tags: N-terminal GST; dsDNA, one strand shown
T9 sequence: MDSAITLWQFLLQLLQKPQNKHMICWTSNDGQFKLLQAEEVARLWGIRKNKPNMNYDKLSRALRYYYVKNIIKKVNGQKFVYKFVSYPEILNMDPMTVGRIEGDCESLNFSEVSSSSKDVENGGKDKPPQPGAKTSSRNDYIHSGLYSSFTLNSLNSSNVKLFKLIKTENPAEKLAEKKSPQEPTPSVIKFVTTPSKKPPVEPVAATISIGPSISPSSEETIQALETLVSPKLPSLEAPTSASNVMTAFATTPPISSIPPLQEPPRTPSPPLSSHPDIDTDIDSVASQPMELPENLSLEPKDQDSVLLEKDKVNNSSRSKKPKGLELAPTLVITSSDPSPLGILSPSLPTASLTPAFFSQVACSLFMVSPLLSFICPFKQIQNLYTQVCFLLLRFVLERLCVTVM
Method in brief: as §1

ETV2 = target: T10, ETV2 (Homo sapiens, UniProt O00321 1-342); details: protein: recombinant; tags: N-terminal GST; dsDNA, one strand shown
T10 sequence: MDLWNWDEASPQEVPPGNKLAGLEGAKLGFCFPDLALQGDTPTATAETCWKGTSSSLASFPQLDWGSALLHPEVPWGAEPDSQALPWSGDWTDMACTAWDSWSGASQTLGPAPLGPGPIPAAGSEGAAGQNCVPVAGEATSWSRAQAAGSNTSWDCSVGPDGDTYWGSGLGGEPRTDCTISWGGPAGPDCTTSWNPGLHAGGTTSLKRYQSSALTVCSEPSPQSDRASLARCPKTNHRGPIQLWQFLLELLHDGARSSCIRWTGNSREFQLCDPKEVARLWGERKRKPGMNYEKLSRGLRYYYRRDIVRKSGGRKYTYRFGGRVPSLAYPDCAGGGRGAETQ
Method in brief: as §1

ELF3 = target: T11, ELF3 (Homo sapiens, UniProt P78545 1-371); details: protein: recombinant; tags: N-terminal GST; dsDNA, one strand shown
T11 sequence: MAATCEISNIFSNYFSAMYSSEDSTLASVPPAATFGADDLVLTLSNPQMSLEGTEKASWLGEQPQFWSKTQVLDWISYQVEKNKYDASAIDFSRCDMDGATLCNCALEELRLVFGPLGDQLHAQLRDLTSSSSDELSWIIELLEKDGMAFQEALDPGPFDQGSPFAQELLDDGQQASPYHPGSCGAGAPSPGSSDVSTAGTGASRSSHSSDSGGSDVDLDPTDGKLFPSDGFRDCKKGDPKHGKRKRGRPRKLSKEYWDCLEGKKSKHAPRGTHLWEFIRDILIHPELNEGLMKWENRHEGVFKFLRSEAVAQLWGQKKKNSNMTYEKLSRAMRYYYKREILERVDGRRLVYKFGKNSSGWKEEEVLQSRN
Method in brief: as §1

CRX = CRX (Homo sapiens, UniProt O43186 1-299); details: protein: recombinant; tags: N-terminal GST; dsDNA, one strand shown
Method in brief: as §1

ETV1 = ETV1 (Homo sapiens, UniProt P50549 1-477); details: protein: recombinant; tags: N-terminal GST; dsDNA, one strand shown
Method in brief: as §1

ELF4, sequence (Q99607 whole entry): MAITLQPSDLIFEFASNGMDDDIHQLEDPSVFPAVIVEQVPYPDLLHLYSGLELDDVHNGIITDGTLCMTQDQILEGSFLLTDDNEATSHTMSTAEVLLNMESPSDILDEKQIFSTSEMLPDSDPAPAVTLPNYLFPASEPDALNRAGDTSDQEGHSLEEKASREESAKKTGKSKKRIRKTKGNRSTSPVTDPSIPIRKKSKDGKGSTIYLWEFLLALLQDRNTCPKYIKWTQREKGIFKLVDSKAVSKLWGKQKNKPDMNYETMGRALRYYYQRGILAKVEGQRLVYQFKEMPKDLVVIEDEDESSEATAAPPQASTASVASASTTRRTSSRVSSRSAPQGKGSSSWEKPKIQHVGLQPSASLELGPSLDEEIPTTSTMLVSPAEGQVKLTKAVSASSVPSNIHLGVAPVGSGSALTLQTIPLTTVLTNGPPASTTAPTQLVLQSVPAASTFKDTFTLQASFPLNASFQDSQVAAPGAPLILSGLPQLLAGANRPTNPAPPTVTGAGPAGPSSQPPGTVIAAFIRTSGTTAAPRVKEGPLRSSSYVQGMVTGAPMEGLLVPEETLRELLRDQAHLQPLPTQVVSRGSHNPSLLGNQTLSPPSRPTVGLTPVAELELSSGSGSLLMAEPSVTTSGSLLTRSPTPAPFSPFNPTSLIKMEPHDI
ETV5, sequence (P41161 whole entry): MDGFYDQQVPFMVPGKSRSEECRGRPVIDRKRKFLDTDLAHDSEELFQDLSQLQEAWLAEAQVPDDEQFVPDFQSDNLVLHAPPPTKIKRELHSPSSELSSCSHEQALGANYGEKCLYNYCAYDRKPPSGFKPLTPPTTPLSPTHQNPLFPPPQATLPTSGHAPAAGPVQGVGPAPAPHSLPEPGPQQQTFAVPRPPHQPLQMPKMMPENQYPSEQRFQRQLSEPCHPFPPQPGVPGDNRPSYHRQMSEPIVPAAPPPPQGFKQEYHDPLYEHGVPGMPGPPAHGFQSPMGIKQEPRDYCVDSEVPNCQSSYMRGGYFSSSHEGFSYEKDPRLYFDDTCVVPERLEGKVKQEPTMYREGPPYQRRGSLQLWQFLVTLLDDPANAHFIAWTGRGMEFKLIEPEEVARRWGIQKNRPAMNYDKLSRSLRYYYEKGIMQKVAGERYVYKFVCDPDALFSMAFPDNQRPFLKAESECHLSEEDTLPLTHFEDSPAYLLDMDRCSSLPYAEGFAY
SPIB, sequence (Q01892 whole entry): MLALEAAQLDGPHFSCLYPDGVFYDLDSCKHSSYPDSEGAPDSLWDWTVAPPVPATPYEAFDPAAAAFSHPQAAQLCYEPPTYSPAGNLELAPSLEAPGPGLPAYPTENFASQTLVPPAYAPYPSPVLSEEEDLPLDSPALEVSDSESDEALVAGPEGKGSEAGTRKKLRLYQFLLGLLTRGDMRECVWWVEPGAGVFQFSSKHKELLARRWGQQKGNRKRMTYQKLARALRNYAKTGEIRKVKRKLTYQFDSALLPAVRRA
CRX, sequence (O43186 whole entry): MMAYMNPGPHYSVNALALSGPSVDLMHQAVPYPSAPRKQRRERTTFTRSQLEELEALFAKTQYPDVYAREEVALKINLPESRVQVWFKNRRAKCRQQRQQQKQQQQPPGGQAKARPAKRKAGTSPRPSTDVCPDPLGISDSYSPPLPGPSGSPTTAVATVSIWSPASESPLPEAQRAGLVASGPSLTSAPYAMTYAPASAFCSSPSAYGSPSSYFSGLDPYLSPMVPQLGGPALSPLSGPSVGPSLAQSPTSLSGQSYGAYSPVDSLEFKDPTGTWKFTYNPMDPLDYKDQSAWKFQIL
ETV1, sequence (P50549 whole entry): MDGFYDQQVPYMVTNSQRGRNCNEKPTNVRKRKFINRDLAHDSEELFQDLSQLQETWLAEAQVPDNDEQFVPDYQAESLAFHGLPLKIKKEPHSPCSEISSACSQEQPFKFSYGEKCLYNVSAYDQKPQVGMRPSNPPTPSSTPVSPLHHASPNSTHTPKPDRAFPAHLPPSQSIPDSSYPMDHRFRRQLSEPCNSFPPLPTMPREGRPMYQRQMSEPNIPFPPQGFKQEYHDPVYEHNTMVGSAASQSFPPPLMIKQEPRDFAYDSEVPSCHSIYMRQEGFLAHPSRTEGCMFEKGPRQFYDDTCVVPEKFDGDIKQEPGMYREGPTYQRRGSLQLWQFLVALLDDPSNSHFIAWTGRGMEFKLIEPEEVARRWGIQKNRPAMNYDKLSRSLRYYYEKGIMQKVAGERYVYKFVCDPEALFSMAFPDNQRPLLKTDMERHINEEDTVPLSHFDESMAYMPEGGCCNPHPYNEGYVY
ELF1, sequence (P32519 whole entry): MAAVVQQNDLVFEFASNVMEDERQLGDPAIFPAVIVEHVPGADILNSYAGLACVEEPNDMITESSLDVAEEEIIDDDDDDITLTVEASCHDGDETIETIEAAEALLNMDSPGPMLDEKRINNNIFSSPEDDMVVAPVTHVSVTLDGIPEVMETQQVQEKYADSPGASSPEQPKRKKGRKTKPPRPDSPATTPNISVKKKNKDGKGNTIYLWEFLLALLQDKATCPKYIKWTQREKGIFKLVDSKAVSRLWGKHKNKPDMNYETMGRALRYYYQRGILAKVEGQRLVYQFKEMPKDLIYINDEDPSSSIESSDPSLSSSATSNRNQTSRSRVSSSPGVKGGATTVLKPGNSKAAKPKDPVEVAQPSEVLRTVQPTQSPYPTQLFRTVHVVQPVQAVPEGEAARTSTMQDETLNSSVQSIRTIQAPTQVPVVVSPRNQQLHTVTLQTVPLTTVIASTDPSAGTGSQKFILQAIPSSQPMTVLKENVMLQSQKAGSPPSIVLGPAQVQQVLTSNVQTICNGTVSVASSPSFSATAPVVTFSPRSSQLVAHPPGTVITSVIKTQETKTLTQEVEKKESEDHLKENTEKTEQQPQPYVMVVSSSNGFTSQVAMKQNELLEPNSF
HSF1, sequence (Q00613 whole entry): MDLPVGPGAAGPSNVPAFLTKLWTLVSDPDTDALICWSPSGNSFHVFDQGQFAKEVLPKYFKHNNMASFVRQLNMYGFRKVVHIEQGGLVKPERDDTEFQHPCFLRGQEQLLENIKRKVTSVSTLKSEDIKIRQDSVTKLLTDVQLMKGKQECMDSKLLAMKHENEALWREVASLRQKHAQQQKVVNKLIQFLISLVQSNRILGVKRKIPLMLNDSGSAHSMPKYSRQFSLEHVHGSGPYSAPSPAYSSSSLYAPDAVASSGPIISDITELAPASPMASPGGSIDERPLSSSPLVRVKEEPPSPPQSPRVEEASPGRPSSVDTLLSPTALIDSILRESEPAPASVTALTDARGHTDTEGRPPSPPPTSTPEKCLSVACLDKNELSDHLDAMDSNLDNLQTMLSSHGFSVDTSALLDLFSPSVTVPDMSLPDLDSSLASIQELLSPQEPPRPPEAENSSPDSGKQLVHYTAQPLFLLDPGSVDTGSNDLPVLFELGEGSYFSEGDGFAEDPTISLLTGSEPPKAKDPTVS

TCTCAA
binding signal (FLI1): 1.38 fold enrichment (6-mer frequency, TF over GST control) | binding signal (ELK1): 1.27 fold enrichment (6-mer frequency, TF over GST control) | binding signal (GABPA): 1.27 fold enrichment (6-mer frequency, TF over GST control) | binding signal (ERG): 1.28 fold enrichment (6-mer frequency, TF over GST control) | binding signal (ELF1): 1.26 fold enrichment (6-mer frequency, TF over GST control) | binding signal (EHF): 1.19 fold enrichment (6-mer frequency, TF over GST control) | binding signal (SPI1): 1.22 fold enrichment (6-mer frequency, TF over GST control) | binding signal (SPIB): 1.33 fold enrichment (6-mer frequency, TF over GST control) | binding signal (ELK3): 1.43 fold enrichment (6-mer frequency, TF over GST control) | binding signal (FEV): 1.25 fold enrichment (6-mer frequency, TF over GST control) | binding signal (ETV5): 1.3 fold enrichment (6-mer frequency, TF over GST control) | binding signal (HSF1): 1.33 fold enrichment (6-mer frequency, TF over GST control) | binding signal (SPIC): 1.24 fold enrichment (6-mer frequency, TF over GST control) | binding signal (ELF4): 1.35 fold enrichment (6-mer frequency, TF over GST control) | binding signal (ELK4): 1.25 fold enrichment (6-mer frequency, TF over GST control) | binding signal (ETV2): 1.34 fold enrichment (6-mer frequency, TF over GST control) | binding signal (ELF3): 1.45 fold enrichment (6-mer frequency, TF over GST control) | binding signal (CRX): 1.39 fold enrichment (6-mer frequency, TF over GST control) | binding signal (ETV1): 1.3 fold enrichment (6-mer frequency, TF over GST control)
